Only some compounds are listed: those with a hit (about 32% of all), similar ones and a draw of the others.
PostGolgi yeast – growth inhibition of a yeast mutant, post-Golgi transport screen; post-Golgi transport phenotypic cell assay; inhibition, % at 10 µM; hit rate 0.9% among 98,000; AID 739;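 note: yeast cells grown in 1536-well plates; yeast grown about 18 h at 30C before absorbance read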
CYP2C9 act – CYP2C9 (human) activation | AID 1024 | recombinant CYP2C9, luciferin-H conversion, luminescence; active compounds read high; factor 1 = untreated enzyme, 0 = blocked | activation factor at 5 µM | hit rate 1.4% among 96,000 | P11712;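 active = activation factor of 2 or more for CYP2C9 at a 5 µM dose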;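 note: 0 = sulfaphenazole-blocked wells and 1 = vehicle-only wells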
CYP2C9 inhib – human CYP2C9 inhibition | CYP2C9 Supersomes, luciferin-H conversion, luminescence | inhibition, % at 5 µM | P11712 | hit rate 20% among 96,000 | AID 777;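 active = blocking of liver enzyme CYP2C9 beyond about 50% at 5 µM, limit read from the data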
CYP2C19 activ – activators of human cytochrome P450 2C19. activation factor at 5 µM. 96,000 tested, under 10 active. P33261. AID 1025. recombinant CYP2C19, luciferin-H EGE luminescence; active compounds read high; 0 = fully inhibited enzyme, 1 = untreated enzyme;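 active = activation factor of at least 2 at 5 µM in the primary screen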;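 note: 0 = wells with 2.5 mM tranylcypromine and 1 = vehicle-only wells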
Target sequence (P33261 whole entry, looked up): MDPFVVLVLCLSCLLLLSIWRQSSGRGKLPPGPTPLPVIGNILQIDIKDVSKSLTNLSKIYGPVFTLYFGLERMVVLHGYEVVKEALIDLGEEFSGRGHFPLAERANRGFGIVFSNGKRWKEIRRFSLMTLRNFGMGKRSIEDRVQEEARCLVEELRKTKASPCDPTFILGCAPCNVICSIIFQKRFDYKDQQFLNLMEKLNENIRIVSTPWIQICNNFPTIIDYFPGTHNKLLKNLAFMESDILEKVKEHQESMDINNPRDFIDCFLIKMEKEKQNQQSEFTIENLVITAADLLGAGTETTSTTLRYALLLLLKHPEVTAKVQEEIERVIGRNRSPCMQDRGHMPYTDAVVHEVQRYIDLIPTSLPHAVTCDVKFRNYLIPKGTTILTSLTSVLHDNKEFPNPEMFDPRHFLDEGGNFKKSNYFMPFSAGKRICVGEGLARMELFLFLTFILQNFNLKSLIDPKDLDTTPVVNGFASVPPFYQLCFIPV
CYP2C19 inhib – blocks human cytochrome P450 2C19; P33261; CYP2C19 Supersomes, luciferin-H EGE luminescence, 30 min; inhibition, % at 5 µM; hit rate 21% among 96,000;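 active = CYP2C19 inhibition above a set limit at 5 µM in the primary screen, cut at about 50% in these data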;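 note: plate controls were negative control wells for no effect and 2.5 mM tranylcypromine positive control for full effect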
PostGolgi ctrl – inhibits growth of the yeast control strain; hit rate 5% among 98,000; inhibition, % at 10 µM; efflux-deficient yeast background strain, growth absorbance A615, 16 h
Numbers without * were called inactive. Cut-off read from the data, not from the text of the source, unless noted: active = inhibition above about 30%; inactive = the rest.

`Cc1cccc(C(CC(=O)O)n2cccc2)c1` (stereo not given) gave PostGolgi yeast -5, CYP2C9 act 0.2, CYP2C9 inhib 76*, CYP2C19 activ 0.9, CYP2C19 inhib 6 and PostGolgi ctrl -3.
Screening Cc1ccc(S(=O)(=O)N2CCCN(S(=O)(=O)c3ccc(C(F)(F)F)cc3)CC2)cc1 returned PostGolgi yeast 17, CYP2C9 act 2.5*, CYP2C9 inhib -149, CYP2C19 activ 0.7, CYP2C19 inhib 33 and PostGolgi ctrl 8.
Clc1ccc2nc(CN3CCCCC3)cn2c1 was read as PostGolgi yeast 12, CYP2C9 act 0.8, CYP2C9 inhib 21, CYP2C19 activ 0.9, CYP2C19 inhib 9 and PostGolgi ctrl 0.
Screening CCOc1ccc(NC(=O)Cn2nnc(-c3ccccc3NC(=O)c3cccs3)n2)cc1 returned PostGolgi yeast -4, CYP2C9 act 0.5, CYP2C9 inhib 50*, CYP2C19 activ 0.8, CYP2C19 inhib 19 and PostGolgi ctrl 6.
O=C(CSCc1nc2ccccc2[nH]1)N1CCN(c2ccc(F)cc2)CC1 was read as PostGolgi yeast 10, CYP2C9 act 0.5, CYP2C9 inhib 46, CYP2C19 activ 0.5, CYP2C19 inhib 48 and PostGolgi ctrl 5.
For CCn1c(=O)cc(SCC(=O)Nc2cccc(SC)c2)c2ccccc21 the results were PostGolgi yeast 10, CYP2C9 act 1.4, CYP2C9 inhib -39, CYP2C19 activ 0.9, CYP2C19 inhib 9 and PostGolgi ctrl 8.
Screening COc1ccccc1N1CCN(C(=O)c2cc3c(s2)CCC3)CC1 returned PostGolgi yeast -2, CYP2C9 act 0.5, CYP2C9 inhib 47, CYP2C19 activ 0.6, CYP2C19 inhib 36 and PostGolgi ctrl 9.
COC(=O)c1sccc1NC(=O)CSc1ccc(Cl)cc1 was read as PostGolgi yeast -5, CYP2C9 act 0.8, CYP2C9 inhib 17, CYP2C19 activ 0.9, CYP2C19 inhib 6 and PostGolgi ctrl 5.
`CCOC(=O)N1CCN(C(=O)c2ccc3nc(SCc4ccc(F)cc4)n(C)c3c2)CC1` gave PostGolgi yeast -1, CYP2C9 act 0.3, CYP2C9 inhib 65*, CYP2C19 activ 0.5, CYP2C19 inhib 49 and PostGolgi ctrl 16.
Screening CC1CCCC(C)N1CC(O)COCC1COc2ccccc2O1 (stereo not given) returned PostGolgi yeast 0, CYP2C9 act 0.9, CYP2C9 inhib 10, CYP2C19 activ 0.8, CYP2C19 inhib 16 and PostGolgi ctrl -1.
`Cc1cccc2cc(CN(CC3CCCO3)C(c3nnnn3Cc3ccco3)C(C)C)c(=O)[nH]c12` (stereo not given) gave PostGolgi yeast 3, CYP2C9 act 0.6, CYP2C9 inhib 39, CYP2C19 activ 0.8, CYP2C19 inhib 15 and PostGolgi ctrl 5.
Screening O=C(CN1C(=O)C2CC=CCC2C1=O)Nc1nccs1 (stereo not given) returned CYP2C9 act 1.1, CYP2C9 inhib -15, CYP2C19 activ 1.1 and CYP2C19 inhib -8.
Screening Cn1c(=O)[nH]c(=O)c2c1nc(CN1CCN(Cc3ccccc3)CC1)n2CC(N)=O returned PostGolgi yeast 1, CYP2C9 act 1.1, CYP2C9 inhib -11, CYP2C19 activ 1.1, CYP2C19 inhib -7 and PostGolgi ctrl 9.
Screening O=C(CSc1nnnn1C1CCCC1)Nc1cccc(NC(=O)c2ccco2)c1 returned PostGolgi yeast 5, CYP2C9 act 0.2, CYP2C9 inhib 83*, CYP2C19 activ 0.2, CYP2C19 inhib 83* and PostGolgi ctrl 5.
`CCOC(=O)CCc1c(C)nc(SCCCn2c(=O)[nH]c3ccccc32)c(C#N)c1C` gave PostGolgi yeast -2, CYP2C9 act 0.4, CYP2C9 inhib 64*, CYP2C19 activ 0.5, CYP2C19 inhib 46 and PostGolgi ctrl 27.
For c1ccc(N2CCN(c3ncnc4sc5c(c34)CCC5)CC2)cc1 the results were PostGolgi yeast 0, CYP2C9 act 0.3, CYP2C9 inhib 72*, CYP2C19 activ 0.2, CYP2C19 inhib 75* and PostGolgi ctrl 7.
For CCOc1ccc(CCN2C(=O)CCC2(C)C(=O)NC(C)CC)cc1OCC (stereo not given) the results were PostGolgi yeast -16, CYP2C9 act 1, CYP2C9 inhib 4, CYP2C19 activ 0.9, CYP2C19 inhib 6 and PostGolgi ctrl -4.
Screening O=C1CN(C(=O)COC(=O)C23CC4CC(CC(O)(C4)C2)C3)c2ccccc2N1 returned PostGolgi yeast -3, CYP2C9 act 1.2, CYP2C9 inhib -21, CYP2C19 activ 1.2, CYP2C19 inhib -16 and PostGolgi ctrl -8.
For Cc1ccc(CSc2nc3ccncc3[nH]2)cc1 the results were PostGolgi yeast -4, CYP2C9 act 0.1, CYP2C9 inhib 88*, CYP2C19 activ 0, CYP2C19 inhib 99* and PostGolgi ctrl 5.
COC(=O)C(NC(C)=O)(Nc1nc2ccc(C)cc2s1)C(F)(F)F (stereo not given) was read as PostGolgi yeast 1, CYP2C9 act 0.2, CYP2C9 inhib 78*, CYP2C19 activ 0.3, CYP2C19 inhib 75* and PostGolgi ctrl 4.
Screening O=C(NC1CCCCC1)C(c1cccs1)N(C(=O)Cc1c[nH]c2ccccc12)c1ccc(F)cc1 (stereo not given) returned PostGolgi yeast -6, CYP2C9 act 0.5, CYP2C9 inhib 48, CYP2C19 activ 0.3, CYP2C19 inhib 68* and PostGolgi ctrl 48*.
CC(C(=O)OCC(=O)Nc1ccc2c(c1)OCO2)N1C(=O)c2ccccc2C1=O (stereo not given) was read as PostGolgi yeast 2, CYP2C9 act 0.3, CYP2C9 inhib 68*, CYP2C19 activ 0.3, CYP2C19 inhib 74* and PostGolgi ctrl 10.
Screening CN(C)c1ccc(-c2nnn(CC(=O)Nc3ccccc3N3CCOCC3)n2)cc1 returned PostGolgi yeast -3, CYP2C9 act 0.1, CYP2C9 inhib 90*, CYP2C19 activ 0.5, CYP2C19 inhib 48 and PostGolgi ctrl 12.
For CCn1cc(C(=O)NCCCOC)c(=O)c2cc(S(=O)(=O)N(C)C)ccc21 the results were PostGolgi yeast 0 and PostGolgi ctrl 5.
`CCOC(=O)C1(C(F)(F)F)N=C(c2cccnc2)OC(N2CCOCC2)=N1` (stereo not given) gave PostGolgi yeast -7, CYP2C9 act 0.9, CYP2C9 inhib 10, CYP2C19 activ 1.1, CYP2C19 inhib -5 and PostGolgi ctrl -9.
`Cc1ccccc1C(=O)NNC(=S)NC(=O)COc1ccccc1` gave PostGolgi yeast 19, CYP2C9 act 0.1, CYP2C9 inhib 89*, CYP2C19 activ 0.4, CYP2C19 inhib 55* and PostGolgi ctrl 25.
`CCOC(=O)NC(=O)/C(C#N)=N\Nc1ccc(Cl)cc1` gave PostGolgi yeast -2, CYP2C9 act 0.9, CYP2C9 inhib 11, CYP2C19 activ 1.1, CYP2C19 inhib -10 and PostGolgi ctrl -2.
Screening Brc1ccc(-c2noc(COc3ccc4c(c3)CCC4)n2)o1 returned PostGolgi yeast -3, CYP2C9 act 0.4, CYP2C9 inhib 64*, CYP2C19 activ 0.8, CYP2C19 inhib 20 and PostGolgi ctrl 10.
